Source: PubChem BioAssay (EPA / NIEHS)
The source made the active and inactive calls. Rule for the calls: active = hit-call score of the fitted dose curve at least 0.9, where 1 is the maximum; inactive = score below 0.9.

Legend:
Settings in all cases: mRNA level, 48 h; actives raise or lower the signal
[1] = read-out: DNA damage-inducible transcript 3 (DDIT3), DDIT3 (gene 1649); assay: LTEA_HepaRG_DDIT3: Life Technologies and Expression Analysis (LTEA) Assay for DNA damage-inducible transcript 3 (DDIT3) using HepaRG (AID 2283488)
Procedure, shortened: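 HepaRG plated 48 h, switched to serum-free induction medium, dosed 48 h (100 uM top, half-log, 8 pts, 0.5% DMSO, n=2); RNA isolated; DDIT3 by qRT-PCR; bidirectional curve fit vs DMSO.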

[2] = read-out: Pro-epidermal growth factor (Homo sapiens) (UniProt P01133); assay: LTEA_HepaRG_EGF: Life Technologies and Expression Analysis (LTEA) Assay for Epidermal growth factor (EGF) using HepaRG (AID 2283489)
Procedure, shortened: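 HepaRG cells (~100,000/well, 48 h pre-culture) exposed in duplicate for 48 h in serum-free induction medium to 8 half-log concentrations up to 100 uM in 0.5% DMSO. EGF mRNA by qRT-PCR, normalized to ACTB/GAPDH/POLR2A; bidirectional fit versus DMSO.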

[3] = read-out: Early growth response protein 1 (EGR1) transcription factor, EGR1 (gene 1958); assay: LTEA_HepaRG_EGR1: Life Technologies and Expression Analysis (LTEA) Assay for Early growth response protein 1 (EGR1) transcription factor using HepaRG (AID 2283490)
Procedure, shortened: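 Differentiated human HepaRG cells in serum-free induction medium were exposed in duplicate for 48 h to eight concentrations (top 100 uM, half-log steps) in 0.5% DMSO. EGR1 mRNA was quantified by qRT-PCR, normalized to ACTB, GAPDH and POLR2A, and fitted bidirectionally versus DMSO.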

[4] = read-out: Ezrin (EZR), EZR (gene 7430); assay: LTEA_HepaRG_EZR: Life Technologies and Expression Analysis (LTEA) Assay for Ezrin (EZR) using HepaRG (AID 2283491)
Procedure, shortened: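 EZR transcript levels came from Fluidigm qRT-PCR and were normalized to three housekeeping genes after 48 h chemical exposure of HepaRG cells. Dosing used an 8-point half-log series with a 100 uM top concentration in 0.5% DMSO, tested in duplicate; both directions were fitted versus vehicle.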

[5] = read-out: CYP3A5 (gene 1577); assay: LTEA_HepaRG_CYP3A5: Life Technologies and Expression Analysis (LTEA) Assay for CYP3A5 using HepaRG (AID 2283493)
Procedure, shortened: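 HepaRG plated 48 h, switched to serum-free induction medium, chemicals added 48 h (max 100 uM, half-log, 0.5% DMSO). RNA isolated; CYP3A5 by TaqMan qRT-PCR. Gain/loss vs DMSO.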

[6] = read-out: Fatty Acid-Binding Protein 1 (FABP1), FABP1 (gene 2168); assay: LTEA_HepaRG_FABP1: Life Technologies and Expression Analysis (LTEA) Assay for Fatty Acid-Binding Protein 1 (FABP1) using HepaRG (AID 2283494)
Procedure, shortened: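 Differentiated human HepaRG cells were exposed in duplicate for 48 h in serum-free induction medium to 8-point half-log concentration series topping at 100 uM in 0.5% DMSO. FABP1 mRNA measured by TaqMan qRT-PCR, normalized to ACTB/GAPDH/POLR2A; bidirectional fit versus DMSO.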

[7] = read-out: Cytochrome P450 4A22 (Homo sapiens) (UniProt Q5TCH4); assay: LTEA_HepaRG_CYP4A22: Life Technologies and Expression Analysis (LTEA) Assay for Cytochrome P450 4A22 (CYP4A22) using HepaRG (AID 2283495)
Procedure, shortened: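 Differentiated HepaRG cells in serum-free induction medium exposed 48 h in duplicate to eight half-log concentrations up to 100 uM in 0.5% DMSO. CYP4A22 mRNA quantified by TaqMan qRT-PCR, normalized to ACTB, GAPDH and POLR2A; bidirectional fit versus DMSO.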

[8] = read-out: Cytochrome P450 7A1 (Homo sapiens) (UniProt P22680); assay: LTEA_HepaRG_CYP7A1: Life Technologies and Expression Analysis (LTEA) Assay for Cytochrome P450 7A1 (CYP7A1) using HepaRG (AID 2283496)
Procedure, shortened: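 HepaRG cells plated 48 h, then switched to serum-free induction medium and exposed in duplicate for 48 h to 8-point half-log series from 100 uM in 0.5% DMSO. CYP7A1 mRNA by qRT-PCR (TaqMan), normalized to ACTB/GAPDH/POLR2A; bidirectional fit versus DMSO.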

[9] = read-out: Glutathione S-Transferase (GSTA2), GSTA2 (gene 2939); assay: LTEA_HepaRG_GSTA2: Life Technologies and Expression Analysis (LTEA) Assay for Glutathione S-Transferase (GSTA2) using HepaRG (AID 2283497)
Procedure, shortened: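 Human HepaRG cells, plated 48 h, then exposed in serum-free induction medium for 48 h to eight half-log concentrations up to 100 uM in 0.5% DMSO, duplicate. GSTA2 mRNA by qRT-PCR, normalized to ACTB/GAPDH/POLR2A; bidirectional fit versus DMSO.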

[10] = read-out: Glutamate-cysteine ligase catalytic (GCLC), GCLC (gene 2729); assay: LTEA_HepaRG_GCLC: Life Technologies and Expression Analysis (LTEA) Assay for Glutamate-cysteine ligase catalytic (GCLC) using HepaRG (AID 2283498)
Procedure, shortened: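 Differentiated human HepaRG cells, plated 48 h then switched to serum-free induction medium, were exposed in duplicate for 48 h to 8 half-log concentrations topping at 100 uM in 0.5% DMSO. GCLC mRNA was quantified by qRT-PCR against ACTB, GAPDH and POLR2A.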

[11] = read-out: growth arrest and DNA damage 45 (GADD45G), GADD45G (gene 10912); assay: LTEA_HepaRG_GADD45G: Life Technologies and Expression Analysis (LTEA) Assay for growth arrest and DNA damage 45 (GADD45G) using HepaRG (AID 2283499)
Procedure, shortened: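 Differentiated human HepaRG cells, 48 h post-plating, exposed 48 h in serum-free induction medium to 8 half-log concentrations (top 100 uM, 0.5% DMSO) in duplicate. GADD45G mRNA measured by Fluidigm TaqMan qRT-PCR, normalized to ACTB, GAPDH, POLR2A; bidirectional fit versus DMSO.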

[12] = read-out: Glutamate-cysteine ligase regulatory (GCLM), GCLM (gene 2730); assay: LTEA_HepaRG_GCLM: Life Technologies and Expression Analysis (LTEA) Assay for Glutamate-cysteine ligase regulatory (GCLM) using HepaRG (AID 2283500)
Procedure, shortened: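 Cells were plated, cultured 48 h, switched to serum-free induction medium, then dosed in duplicate for 48 h at eight half-log concentrations up to 100 uM. RNA was then profiled by qRT-PCR; gain or loss versus DMSO was fitted.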

[13] = read-out: Glutathione S-transferase M3 (GSTM3), GSTM3 (gene 2947); assay: LTEA_HepaRG_GSTM3: Life Technologies and Expression Analysis (LTEA) Assay for Glutathione S-transferase M3 (GSTM3) using HepaRG (AID 2283501)
Procedure, shortened: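 Differentiated human HepaRG cells were exposed in duplicate for 48 h in serum-free induction medium, 8 points from 100 uM top in half-log steps, 0.5% DMSO. GSTM3 mRNA was measured by TaqMan qRT-PCR, normalized to ACTB, GAPDH and POLR2A; bidirectional fit versus DMSO.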

[14] = read-out: Hypoxia-inducible factor 1-alpha (Homo sapiens) (UniProt Q16665); assay: LTEA_HepaRG_HIF1A: Life Technologies and Expression Analysis (LTEA) Assay for Hypoxia-inducible factor 1 (HIF1A) Trancription factor using HepaRG (AID 2283503)
Procedure, shortened: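 Differentiated HepaRG cells in serum-free induction medium exposed 48 h, in duplicate, to 8-point half-log series from 100 uM in 0.5% DMSO. HIF1A mRNA measured by TaqMan qRT-PCR, normalized to ACTB/GAPDH/POLR2A, fitted bidirectionally versus DMSO.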

[15] = read-out: 3-Hydroxy-3-Methylglutaryl-CoA Synthase 2 (HMGCS2), HMGCS2 (gene 3158); assay: LTEA_HepaRG_HMGCS2: Life Technologies and Expression Analysis (LTEA) Assay for 3-Hydroxy-3-Methylglutaryl-CoA Synthase 2 (HMGCS2) using HepaRG (AID 2283504)
Procedure, shortened: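 Human HepaRG cells in serum-free induction medium were exposed in duplicate for 48 h to 8-point half-log series from 100 uM top in 0.5% DMSO. HMGCS2 mRNA measured by TaqMan qRT-PCR, normalised to ACTB, GAPDH, POLR2A; bidirectional fit versus DMSO.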

[16] = read-out: Insulin Like Growth Factor 1 (IGF1), IGF1 (gene 3479); assay: LTEA_HepaRG_IGF1: Life Technologies and Expression Analysis (LTEA) Assay for Insulin Like Growth Factor 1 (IGF1) using HepaRG (AID 2283506)
Procedure, shortened: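 HepaRG, plated 48 h, then switched to serum-free induction media; test chemical 8-pt half-log from 100 uM (0.5% DMSO), duplicate, 48 h. Lysis in RLT, TaqMan qRT-PCR, norm. ACTB/GAPDH/POLR2A. Bidirectional fit vs DMSO.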

[17] = read-out: Intercellular Adhesion Molecule 1 (ICAM1), ICAM1 (gene 3383); assay: LTEA_HepaRG_ICAM1: Life Technologies and Expression Analysis (LTEA) Assay for Intercellular Adhesion Molecule 1 (ICAM1) using HepaRG (AID 2283507)
Procedure, shortened: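 Differentiated human HepaRG cells in serum-free induction medium exposed 48 h in duplicate to 8 half-log concentrations (top 100 uM, 0.5% DMSO). ICAM1 mRNA quantified by TaqMan qRT-PCR, normalized to ACTB, GAPDH and POLR2A; bidirectional fitting versus DMSO.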

[18] = read-out: Cytochrome P450 3A7 (Homo sapiens) (UniProt P24462); assay: LTEA_HepaRG_CYP3A7: Life Technologies and Expression Analysis (LTEA) Assay for CYP3A7 using HepaRG (AID 2283492)
Procedure, shortened: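 Differentiated HepaRG cells in serum-free induction medium exposed 48 h in duplicate to 8-point half-log series from 100 uM top in 0.5% DMSO. CYP3A7 mRNA by qRT-PCR, normalized to ACTB/GAPDH/POLR2A, bidirectional fit versus DMSO.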

[19] = read-out: Heat shock 70 kDa protein 1 (HSPA1A), gene 3303; assay: LTEA_HepaRG_HSPA1A: Life Technologies and Expression Analysis (LTEA) Assay for Heat shock 70 kDa protein 1 (HSPA1A) using HepaRG (AID 2283502)
Procedure, shortened: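 Readout is HSPA1A transcript level by microfluidic qRT-PCR, normalized to three housekeeping genes and analysed for gain or loss of signal relative to 0.5% DMSO. Human HepaRG cultures received test chemicals for 48 h at up to 100 uM.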

[20] = read-out: HGF (gene 3082); assay: LTEA_HepaRG_HGF: Life Technologies and Expression Analysis (LTEA) Assay for Hepatocyte Growth Facto (HGF) using HepaRG (AID 2283505)
Procedure, shortened: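 Differentiated HepaRG cells in serum-free induction medium exposed 48 h in duplicate, 8 half-log concentrations from 100 uM in 0.5% DMSO. HGF mRNA by qRT-PCR, normalised to ACTB, GAPDH, POLR2A; bidirectional fitting.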

Measured: AC50

Hypoxia-inducible factor 1-alpha (Homo sapiens), sequence (Q16665 whole entry, looked up): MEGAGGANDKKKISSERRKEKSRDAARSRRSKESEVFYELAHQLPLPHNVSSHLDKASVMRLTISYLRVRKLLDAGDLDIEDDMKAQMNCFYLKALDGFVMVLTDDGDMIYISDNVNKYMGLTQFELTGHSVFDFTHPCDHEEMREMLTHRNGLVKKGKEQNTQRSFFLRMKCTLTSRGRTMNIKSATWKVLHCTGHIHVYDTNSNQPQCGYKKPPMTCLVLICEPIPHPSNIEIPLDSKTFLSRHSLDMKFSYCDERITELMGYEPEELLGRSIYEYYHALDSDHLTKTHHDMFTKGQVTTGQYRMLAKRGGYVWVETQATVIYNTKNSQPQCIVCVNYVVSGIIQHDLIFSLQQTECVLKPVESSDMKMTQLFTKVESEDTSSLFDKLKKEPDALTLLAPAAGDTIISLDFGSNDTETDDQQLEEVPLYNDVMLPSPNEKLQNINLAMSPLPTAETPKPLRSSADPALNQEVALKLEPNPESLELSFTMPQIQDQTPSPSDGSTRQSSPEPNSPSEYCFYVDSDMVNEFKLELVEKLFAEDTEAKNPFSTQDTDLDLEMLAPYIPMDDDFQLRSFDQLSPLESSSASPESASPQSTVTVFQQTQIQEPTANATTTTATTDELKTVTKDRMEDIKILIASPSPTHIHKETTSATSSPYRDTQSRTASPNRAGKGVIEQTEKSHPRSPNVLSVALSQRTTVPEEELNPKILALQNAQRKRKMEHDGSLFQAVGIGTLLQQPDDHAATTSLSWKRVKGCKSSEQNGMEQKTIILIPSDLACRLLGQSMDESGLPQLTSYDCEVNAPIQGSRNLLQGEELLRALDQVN
Cytochrome P450 3A7 (Homo sapiens), sequence (P24462 whole entry, looked up): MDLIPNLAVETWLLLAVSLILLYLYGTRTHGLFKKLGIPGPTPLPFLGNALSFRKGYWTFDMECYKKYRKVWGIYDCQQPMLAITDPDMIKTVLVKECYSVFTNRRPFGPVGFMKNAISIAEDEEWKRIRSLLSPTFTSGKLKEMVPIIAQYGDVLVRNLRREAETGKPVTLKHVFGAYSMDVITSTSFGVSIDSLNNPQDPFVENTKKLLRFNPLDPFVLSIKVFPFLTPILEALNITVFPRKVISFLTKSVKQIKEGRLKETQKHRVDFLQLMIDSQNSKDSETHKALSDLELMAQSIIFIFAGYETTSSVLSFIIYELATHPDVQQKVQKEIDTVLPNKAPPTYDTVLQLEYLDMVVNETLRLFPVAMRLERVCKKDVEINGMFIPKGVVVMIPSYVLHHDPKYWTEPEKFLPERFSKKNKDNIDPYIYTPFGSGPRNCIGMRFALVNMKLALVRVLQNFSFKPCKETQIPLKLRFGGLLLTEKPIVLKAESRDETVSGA

O=[N+]([O-])C(CO)(CO)CO
not listed: [18] | [19] | [20]
inactive: all other assays above

CC(=O)Oc1ccccc1C(=O)O
not listed: [3] | [14]
inactive: all other assays above

CCCCC(CC)COC(=O)CC(C(=O)OCC(CC)CCCC)S(=O)(=O)O (stereo not given)
active: [1] 71.9 µM | [3] 85.5 µM | [5] 82.9 µM | [6] 91.6 µM | [9] 82.2 µM | [11] 87 µM | [12] 79.7 µM | [15] 79.6 µM
not listed: [8] | [10] | [18] | [19]
inactive: all other assays above

C1CCC(SSC2CCCCC2)CC1
not listed: [10]
inactive: all other assays above
